Compound activity deposited in PubChem by National Center for Advancing Translational Sciences (NCATS).
Most compounds without a hit are left out; they make up all but 12% or so of the library.
BAZ2B inh = inhibitors of human BAZ2B bromodomain. Q9UIF8. AlphaScreen BAZ2B-H3K14Ac peptide displacement. Potency, µM (top dose mostly 114 µM), inactives show at the top dose activity change, negative = inhibition, usual class: inhibitors. actives 4.4% (n = 360,000). AID 504333; further: on the % scale 0 is the no-effect control and ±100 the full control effect; nearly all actives have a fitted effect of over 60% in size
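Compounds, titrated to a top concentration of 110 uM, were incubated 30 min at room temperature with preformed BAZ2B/acetyl-K14 H3 peptide complex (50 nM each). Proximity signal was measured by AlphaScreen after 20 min with beads.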
JMJD2A Tudor inh = blocks the human JMJD2A Tudor domain | O75164 | AlphaScreen JMJD2A-Tudor / H3K4me3 peptide binding | Potency, µM (titrated, usually from 114 µM), for the others: at the top dose activity change, negative = inhibition, actives largely listed as inhibitors | AID 504339 | actives 4.4% (n = 390,000); further: on the % scale 0 is the no-effect control and ±100 the full control effect; nearly all actives have a fitted effect of over 50% in size
Sfp inh = inhibitors of Bacillus subtilis Sfp phosphopantetheinyl transferase; AID 1490; Q9F4F7; Biochemical Sfp PPTase activity, qHTS; Potency, µM, without a hit: largest response in the series, negative = inhibition, hits mostly inhibitors; actives 3.5% (n = 310,000);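 further: the enzyme is Sfp with the accession as filed and its product quenches rhodamine fluorescence; 0% = enzyme reaction without inhibitor and -100% = no enzyme wells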
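Fluorescence-quenching assay: 15 nM Sfp-PPTase preincubated 15 min at room temperature with compound, then 5 uM rhodamine-CoA and 12.5 uM BHQ-2-labelled YbbR peptide added. Fluorescence (ex 525/em 598 nm) read at start and after 30 min; difference gives rate.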
HP1b binding inh = blocks HP1-beta chromodomain binding to methylated histone tails | Potency, µM (highest dose often 114 µM), inactives show top-dose activity change, negative = inhibition, most hits filed as inhibitors | actives 0.56% (n = 390,000) | AlphaScreen HP1-beta / biotin-H3K9me3 peptide binding | P83916; further: nearly all actives have a fitted effect of over 70% in size
Target sequence (P83916 whole entry, looked up): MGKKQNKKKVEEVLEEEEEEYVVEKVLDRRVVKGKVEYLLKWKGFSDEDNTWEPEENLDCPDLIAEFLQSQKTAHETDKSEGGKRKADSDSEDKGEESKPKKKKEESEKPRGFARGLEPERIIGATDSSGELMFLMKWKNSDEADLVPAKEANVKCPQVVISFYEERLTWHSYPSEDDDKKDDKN
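Compound inhibition of the preformed complex between 50 nM HP1-beta and 50 nM biotinylated H3K9me3 peptide was read by AlphaScreen. Buffer was PBS pH 7.4 with 0.01% Tween-20. Incubations ran 30 min at room temperature, with 10 ug/mL donor/acceptor beads.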
PLK1 PBD block = inhibitors of human PLK1 polo-box domain binding; Potency, µM, inactives show max response, negative = inhibition, usual class: inhibitors; Plk1 PBD binding of FITC phosphopeptide, fluorescence polarization; AID 720504; actives 2.8% (n = 360,000); P53350; further: series mostly up to about 57 µM; on the % scale 0 is the no-effect control and ±100 the full control effect; nearly all actives have a fitted effect of over 65% in size
G9a inh = blocks human histone lysine methyltransferase G9a; Q96KQ7; G9a H3K9 monomethylation, AlphaScreen, 2 h; Potency, µM (highest dose often 102 µM), for the others: top-dose activity, negative = inhibition, hits mostly inhibitors; actives 8.8% (n = 350,000); AID 504332; further: on the % scale 0 is the no-effect control and ±100 the full control effect; nearly all actives have a fitted effect of over 75% in size
Target sequence (Q96KQ7 913-1193 limits assumed): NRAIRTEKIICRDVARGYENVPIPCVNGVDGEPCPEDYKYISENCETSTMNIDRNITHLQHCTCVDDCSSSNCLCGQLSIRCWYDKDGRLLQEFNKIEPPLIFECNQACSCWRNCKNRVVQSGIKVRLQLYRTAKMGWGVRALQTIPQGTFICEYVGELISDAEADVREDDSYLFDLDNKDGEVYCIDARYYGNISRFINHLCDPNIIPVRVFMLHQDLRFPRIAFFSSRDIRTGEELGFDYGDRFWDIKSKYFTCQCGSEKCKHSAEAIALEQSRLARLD
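Step 1: enzyme (final 20 nM) with compound, 15 min RT. Step 2: substrate peptide 500 nM and SAM 20 uM, 2 h RT. Step 3: anti-H3K9me1 antibody and AlphaScreen beads, 10 min, then plate read.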
* = called active by the depositor; ? = inconclusive; nt = no result given; ! = a repeat was not active; [ ] = remark or other dose. The call rests on the fitted dose curve; in most records, active means well fitted curve in the direction sought with a large enough effect; inconclusive means small, poorly fitted or top-dose-only effect, or another doubt; inactive means no such curve, though single readings can be large; an effect the other way counts as inactive or inconclusive. Potency means the concentration at half of the fitted maximal effect.

SMILES	BAZ2B inh	JMJD2A Tudor inh	Sfp inh	HP1b binding inh	PLK1 PBD block	G9a inh
Nc1cc(=O)[nH]c(SCC(=O)Nc2cccc([N+](=O)[O-])c2)n1	-8.1%	-10.8%	5.6%	60.5%	-16.5%	28.1%[12.7 µM]
C/C(=N\O)C(=O)NCc1ccccn1	-5.5%	2.9%	?	52.7%	1.1%	33.1%[59 µM]
CC(=O)c1cccc(OCC(=O)c2cc(C)n(-c3cc(C)on3)c2C)c1	?	-24.3%	-7.8%	-19.5%	-11.5%	50.1µM*
NC(Cc1ccccc1)C(O)(c1ccccc1)c1ccccc1 (centres undefined)	6.1%	-12.6%	-3.2%	23.5%	-3.7%	-13.8%[0.501 µM]
Cc1cc(N(CCO)CCO)ccc1N=Nc1cc(F)ccc1F	22.4µM*	22.4µM*	-4.6%	?	-8.8%	14.1µM*
O=C(NCc1n[nH]c(=S)n1-c1ccc(F)cc1)c1ccc(S(=O)(=O)N2CCCCC2)cc1	-0.3%	?	2.2%	18.3%	-4.0%	2.51µM*
O=C(COc1ncnc2ccccc12)N1CCN(C(=O)c2ccco2)CC1	3.3%	-1.6%	15.2%	25.9%	-11.5%	-6.1%
Cc1nc(Nc2ccc(C(=O)O)cc2)nc(Nc2ccc(C(=O)O)cc2)c1[N+](=O)[O-]	-38.5%	-27.4%	13.6%	45.3%	-29.0%	44.7µM*
CCOC(=O)c1nn(-c2ccccc2)c(=O)cc1OCC(=O)Nc1ccccc1OCC	6.8%	-15.1%	nt	33.1%	1.4%	4.9%
Cc1ccc(C2=NN=C(NC(=O)CSc3nc(C)cc(C)n3)SC2)cc1	-36.0%	nt	39.8µM*	nt	nt	28.2µM*
N#CC1c2ccccc2C=CN1C(=O)c1ccccc1 (centres undefined)	25.5%	-18.7%	12.9%	13.7%	-7.2%	2.9%
CCc1ccc2oc(C(=O)Nc3cc(Cl)ccc3OC)cc(=O)c2c1	0.2%	-13.9%	nt	11.0%	nt	-5.1%[59 µM]
Cc1[nH][nH]c(=O)c1C(c1ccc(-c2ccc(C(=O)O)cc2)o1)c1c(C)[nH][nH]c1=O	56.2µM*	-32.0%	-88.1%	?	23.8µM*	3.55µM*
COCCNC(=O)C1Nc2ccc(C(F)(F)F)cc2C2C=CCC12 (centres undefined)	nt	-30.3%	nt	10.1%	-18.4%	nt
Cc1ccc(S(=O)(=O)N2CCN(C(=O)CCN3C(=O)c4ccccc4C3=O)CC2)cc1C	-7.8%	-5.9%	-1.5%	10.1%	-4.8%	79.4µM*
CC(Sc1ccc([N+](=O)[O-])cn1)C(=O)Nc1nccs1 (centres undefined)	-28.3%	-20.5%	-26.6%	19.1%	?	7.94µM*
COc1cccc(NC(=O)CSc2nnc(-c3cccc(OC(C)C)c3)n2N)c1	4.0%	56.2µM*	1.6%	42.5%	?	25.1µM*
Cc1[nH]nc2c1C(c1ccsc1)C(C#N)=C(N)O2 (centres undefined)	-3.9%	-14.7%	6.7%	17.5%	?	-21.4%[59 µM]
Cc1ccccc1C(OCCN(C)C)c1ccccc1 (centres undefined)	-0.1%	28.2µM*!	14.1%	32.4%	?	39.8µM*!
Oc1ccc(Nc2nc(N3CCCC3)c3ccccc3n2)cc1	?	56.2µM*	-20.3%	-48.3%	-10.7%	39.8µM*
Nc1c(-c2n[nH]c(=S)n2-c2ccc(Cl)cc2Cl)cnn1-c1ccccc1	1.5%	5.5%	2.8%	53.6%	-3.0%	4.47µM*
CCCS(=O)(=O)c1nc(S(=O)(=O)c2ccc(C)cc2)c(NCc2ccco2)s1	-4.0%	-17.9%	-5.6%	18.0%	-4.2%	39.8µM*
Brc1ccccc1C1CC(c2ccccc2)=Nc2ccccc2N1 (centres undefined)	?	39.8µM*	-23.0%	-24.3%	6.4%	?
CCOC(=O)C1(O)Oc2cc(OC)cc(OC)c2C(=O)C1c1ccccc1 (centres undefined)	nt	nt	27.6%	nt	nt	nt
CCOC(=O)c1ccc(-n2c(CCC(=O)O)ccc2-c2cccs2)cc1	?	?	25.1µM*	?	18.9µM*	22.4µM*
COc1ccc(C(=O)COC(=O)Cn2cnc3ccccc3c2=O)c(OC)c1	-7.0%	-2.1%	nt	24.7%	-10.1%	?
CCN(CC)CCCN(C(=O)c1ccccc1F)c1nc(-c2ccc(OC)cc2)cs1	?	?	-15.7%	17.8%	-8.6%	nt
CCC(CO)Oc1cc(NCc2ccc(O)cc2)c2ncn(C(C)C)c2c1 (centres undefined)	nt	?	nt	10.2%	-11.5%	nt
